Measured values published in PubChem BioAssay AID1159580 (chemical genetic matrix, 2015).
Among all 5,500 compounds or so, about 2,000 (36%) were called active. About 18% were inconclusive and are not listed. Rule as the data show it: active = normalized growth mostly below about 0.91 (no sharp cut-off); inconclusive = no clear call, values can overlap the other calls; inactive = mostly above about 0.92. The list shows a part of the results.

Experiment: chemical genetic growth profiling, strain panel (AID 1159580);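 also: tested at 20 µM; growth read once vehicle control cultures reached saturation at 30 °C; 1 = growth at the plate median or of vehicle wells; lower values mean less growth of the strain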
Conditions: S. cerevisiae deletion strains, growth OD

Measured: normalized growth

C=CCc1ccc(OC)cc1
inactive: locus YAL021C, strain ccr4, active compounds read low 0.982 | locus YAL026C, strain drs2, active compounds read low 1.03 | locus YAL030W, strain snc1, active compounds read low 1 | locus YBL061C, strain skt5, active compounds read low 1.01 | locus YBR009C, strain hhf1, active compounds read low 1.01 | locus YBR023C, strain chs3, active compounds read low 1.01 | locus YBR171W, strain sec66, active compounds read low 1.01 | locus YBR231C, strain swc5, active compounds read low 1.02 | locus YBR279W, strain paf1, active compounds read low 0.995 | locus YCL011C, strain gbp2, active compounds read low 0.988 | locus YCL016C, strain dcc1, active compounds read low 1 | locus YCL069W, strain vba3, active compounds read low 0.999 | locus YCR088W, strain abp1, active compounds read low 1.01 | locus YDL005C, strain med2, active compounds read low 1.02 | locus YDL040C, strain nat1, active compounds read low 0.999 | locus YDR001C, strain nth1, active compounds read low 1 | locus YDR069C, strain doa4, active compounds read low 1.01 | locus YDR137W, strain rgp1, active compounds read low 0.994 | locus YDR159W, strain sac3, active compounds read low 1.06 | locus YDR195W, strain ref2 1 | locus YDR297W, strain sur2, active compounds read low 1.04 | locus YDR334W, strain swr1, active compounds read low 1.01 | locus YDR335W, strain msn5, active compounds read low 0.996 | locus YDR392W, strain spt3, active compounds read low 0.919 | locus YEL003W, strain gim4, active compounds read low 1.01 | locus YEL037C, strain rad23, active compounds read low 1.01 | locus YEL061C, strain CIN8 (second series), active compounds read low 0.995 | locus YER015W, strain faa2, active compounds read low 1.01 | locus YER016W, strain bim1, active compounds read low 1.01 | locus YER111C, strain swi4, active compounds read low 1 | locus YER155C, strain BEM2 (second series), active compounds read low 1.04 | locus YFR010W, strain ubp6, active compounds read low 1.03 | locus YGL167C, strain pmr1, active compounds read low 1.01 | locus YGL173C, strain kem1, active compounds read low 1.03 | locus YGL227W, strain vid30, active compounds read low 1.01 | locus YGL240W, strain doc1, active compounds read low 1.02 | locus YGL253W, strain hxk2, active compounds read low 1.02 | locus YHR013C, strain ard1, active compounds read low 1.01 | locus YHR027C, strain rpn1, active compounds read low 1.01 | locus YHR030C, strain SLT2, active compounds read low 1 | locus YHR079C, strain IRE1, active compounds read low 0.989 | locus YHR142W, strain chs7, active compounds read low 0.992 | locus YJL092W, strain hpr5, active compounds read low 1.01 | locus YJL095W, strain BCK1 (second series), active compounds read low 1.01 | locus YJL095W, strain BCK1, active compounds read low 0.995 | locus YJL115W, strain asf1, active compounds read low 1.01 | locus YJL129C, strain trk1, active compounds read low 1.03 | locus YJL154C, strain vps35, active compounds read low 1 | locus YJL164C, strain tpk1, active compounds read low 0.98 | locus YJL166W, strain qcr8, active compounds read low 1.01 | locus YJL187C, strain SWE1, active compounds read low 0.997 | locus YJR066W, strain TOR1, active compounds read low 0.939 | locus YKL160W, strain elf1, active compounds read low 0.979 | locus YKR026C, strain gcn3, active compounds read low 1.01 | locus YKR091W, strain srl3, active compounds read low 1 | locus YLL001W, strain dnm1, active compounds read low 0.996 | locus YLL026W, active compounds read low 1.02 | locus YLL041C, strain sdh2, active compounds read low 1 | locus YLR027C, strain aat2, active compounds read low 1.02 | locus YLR113W, strain HOG1, active compounds read low 0.992 | locus YLR221C, strain rsa3, active compounds read low 1.03 | locus YLR258W, strain gsy2, active compounds read low 0.999 | locus YLR262C, strain YPT6 (second series), active compounds read low 0.992 | locus YLR320W, strain mms22, active compounds read low 1.03 | locus YLR342W, strain FKS1, active compounds read low 1.01 | locus YLR357W, strain rsc2, active compounds read low 1.01 | locus YLR370C, strain arc18, active compounds read low 0.995 | locus YLR384C, strain iki3, active compounds read low 1.01 | locus YML120C, strain ndi1, active compounds read low 0.986 | locus YMR058W, strain fet3, active compounds read low 1.02 | locus YMR125W, strain sto1, active compounds read low 0.967 | locus YMR129W, active compounds read low 1.02 | locus YMR205C, strain PFK2, active compounds read low 0.999 | locus YMR231W, strain pep5, active compounds read low 1.01 | locus YNL071W, strain lat1, active compounds read low 0.991 | locus YNL183C, strain NPR1, active compounds read low 0.909 | locus YNL209W, strain ssb2, active compounds read low 0.992 | locus YNL248C, strain rpa49, active compounds read low 0.952 | locus YNL322C, strain KRE1 (second series), active compounds read low 1 | locus YNR049C, strain mso1, active compounds read low 1 | locus YOR001W, strain rrp6, active compounds read low 1.02 | locus YOR070C, strain gyp1, active compounds read low 1.02 | locus YOR080W, strain dia2, active compounds read low 1.02 | locus YOR083W, strain WHI5, active compounds read low 0.974 | locus YOR106W, strain vam3, active compounds read low 0.988 | locus YOR231W, strain MKK1, active compounds read low 1 | locus YOR265W, strain rbl2, active compounds read low 1 | locus YOR270C, strain vph1, active compounds read low 1.04 | locus YOR290C, strain snf2, active compounds read low 0.956 | locus YPL051W, strain arl3, active compounds read low 1.01 | locus YPL078C, strain atp4, active compounds read low 0.96 | locus YPL106C, strain sse1, active compounds read low 1 | locus YPL240C, strain hsp82, active compounds read low 1.02 | locus YPL256C, strain CLN2, active compounds read low 1
